In PMC7819943, “Rice protein-binding microarrays: a tool to detect cis-acting elements near promoter regions in rice” one finds binding signal data, which are given here for 32 sequences.

Over roughly 68,000 sequences, “fluorescence intensity (a.u.)” has its median near 9,100; the highest 2% begin near 16,000. The sample holds the highest values, similar sequences and a random draw of the others, so the mix is not that of the screen.

OsWRKY34, sequence (Q0JBA9 entry or part of it): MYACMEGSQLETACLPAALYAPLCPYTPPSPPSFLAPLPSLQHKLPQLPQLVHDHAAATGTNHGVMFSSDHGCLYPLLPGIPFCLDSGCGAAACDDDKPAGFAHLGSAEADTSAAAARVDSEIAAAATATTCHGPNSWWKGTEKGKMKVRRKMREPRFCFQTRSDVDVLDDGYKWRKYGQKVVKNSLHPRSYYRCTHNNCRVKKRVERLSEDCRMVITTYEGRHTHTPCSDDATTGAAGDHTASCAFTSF

For this assay, the target named is OsWRKY34 (Oryza sativa, UniProt Q0JBA9 1-250). The experiment in a line: protein-binding microarray (RPBM); PBS, 2% BSA, 51.3 ng/ul salmon testes DNA, 50 uM zinc acetate, 200 nM TF, 25 C, 1 h; high values mean tight binding. The note with it: protein: recombinant; tags: N-terminal polyhistidine and DsRed monomer fusion (pET32a); label: CyDye5-dUTP incorporated in the synthesized complementary strand; 3' TTTTT single-stranded linker to array surface; dsDNA, one strand shown. The method, boiled down:
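The binding signal is fluorescence intensity per array feature (arbitrary units). Readings came from an Axon 4000B scanner after a washed, 2% BSA-blocked, double-stranded custom Agilent array had been incubated for 1 h at 25 °C with 200 nM protein and 50 µM zinc acetate. The protein was a Ni–NTA-purified transcription factor fused N-terminally to polyhistidine and DsRed, expressed in E. coli BL21-CodonPlus.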
In the case of “ACTTTGTAGCCCAATAACCACTATTTGATTCAACAGGTTTCGGAGTCACCTAGTGCAG”, the binding signal is 9900 fluorescence intensity (a.u.).

Take “ACCATTTGTTTGAGCTCCGGAACCTTTTCGCCGTCCTATGCGGAGTCACCTAGTGCAG”: the binding signal is 8460 fluorescence intensity (a.u.).

As to “ATGGCATTGAGCATTACAGTTGAATTTGTGTAGTTTTTAGCGGAGTCACCTAGTGCAG”, the binding signal was 8390 fluorescence intensity (a.u.).

Turning to “TCTTTTTTCCATCCATCTTTTTTTCGCCGTTCTTTCCGGTCGGAGTCACCTAGTGCAG”, the binding signal was 8220 fluorescence intensity (a.u.).

For “ACCATGTTGACTTTTTGCACATTTATAGAATCTTTTGGTACGGAGTCACCTAGTGCAG”, the binding signal was 21800 fluorescence intensity (a.u.).

In the case of “ATTCTCTCTTCTGTGTTTCCTTTTTGAGATACTTCATTTTCGGAGTCACCTAGTGCAG”, the binding signal is 9340 fluorescence intensity (a.u.).

Regarding “TCCGTCCCTGCAGTCACCTTATTGGTCAAATTTTAAATATCGGAGTCACCTAGTGCAG”, the binding signal is 13400 fluorescence intensity (a.u.).

In the case of “CCGCTGGCCCTTGTTGACACCTTGACTACGAAATGTATTCCGGAGTCACCTAGTGCAG”, the binding signal is 8980 fluorescence intensity (a.u.).

Regarding “TTGGTTGCATGTTTTTTCACGTAAAATCTTAATTTTTGCACGGAGTCACCTAGTGCAG”, the binding signal was 8150 fluorescence intensity (a.u.).

With “AAAGCCGTCGTATTGTCATCCGCCGCTCGCTGACTCATTCCGGAGTCACCTAGTGCAG”, the binding signal was 8310 fluorescence intensity (a.u.).

In the case of “CCGTCGTCGTCTTCGTCTTCCTCAGTTTATCTCCATTTCTCGGAGTCACCTAGTGCAG”, the binding signal was 13800 fluorescence intensity (a.u.).

For the sequence “ATATGTTGTTTGACTTTTTTCATAGTCAGAAGTCTATTGGCGGAGTCACCTAGTGCAG”, the binding signal was 19000 fluorescence intensity (a.u.).

On to “AGCCTATTTCATTTGATATATCATGGTGCATGATCTAATTCGGAGTCACCTAGTGCAG”, for which the binding signal was 11100 fluorescence intensity (a.u.).

For “ATGTACGACGCTATTGACTTTTTAACCAACGTTTGACTATCGGAGTCACCTAGTGCAG”, the binding signal is 11000 fluorescence intensity (a.u.).

As for “TCCTTGGGCTTTTTTTCTTGTTCGGGGTTGAGAGGCAATGCGGAGTCACCTAGTGCAG”, the binding signal is 18700 fluorescence intensity (a.u.).

On to “TGACGCCGTTGACTTTTTCTTACATGTTTGACCATTCGTCCGGAGTCACCTAGTGCAG”, for which the binding signal was 36700 fluorescence intensity (a.u.).

As for “CGTACGCGCCCACGCCCACTCCCACGCCTTCGCGCGCGCGCGGAGTCACCTAGTGCAG”, the binding signal was 9220 fluorescence intensity (a.u.).

In the case of “CGTCCAACTTTGATCGTCCGTTTTATTTGAATTTTTTTATCGGAGTCACCTAGTGCAG”, the binding signal was 11200 fluorescence intensity (a.u.).

As to “ACACTTTCTCTCTTGTACACTTTCATTTCACGTGTCTAAACGGAGTCACCTAGTGCAG”, the binding signal is 17500 fluorescence intensity (a.u.).

On to “GTTGGTTGGTTGGTTGGTTGGCTTCTTCTCGGTTTGTTCGCGGAGTCACCTAGTGCAG”, for which the binding signal is 25000 fluorescence intensity (a.u.).

For “CCCATCATGTGACTTCCATCCTTGTTCCTAGCTGCATGCACGGAGTCACCTAGTGCAG”, the binding signal is 9270 fluorescence intensity (a.u.).

For “ATTTAGTTCTCAACATACCCCTTTTCATCTTTTTGTCAGACGGAGTCACCTAGTGCAG”, the binding signal is 8840 fluorescence intensity (a.u.).

With “ATTTGGGGTTTGGATACTTGAACTTTATTTTGACTTCTGACGGAGTCACCTAGTGCAG”, the binding signal was 14000 fluorescence intensity (a.u.).

With “TTTTCCAAACTTCCAACTTTCTATCACATCAAACCTTTCACGGAGTCACCTAGTGCAG”, the binding signal is 8100 fluorescence intensity (a.u.).

As to “CCCTTGACAGCACAGAGGCAACAGCAAAACACACTCTCATCGGAGTCACCTAGTGCAG”, the binding signal was 8580 fluorescence intensity (a.u.).

Take “GCGGTGATGACAGACGGGAGAGGGAGGGTTTTTTTTGTTACGGAGTCACCTAGTGCAG”: the binding signal was 18200 fluorescence intensity (a.u.).

“GCTGTAGAAATTTCTCCTTCTTTGTTAAATGTATGTCTTTCGGAGTCACCTAGTGCAG”: the binding signal was 9540 fluorescence intensity (a.u.).

For the sequence “ATCAAAGTTGCTGGGGTTAATTTGGGTTCTTGGTTGTGAACGGAGTCACCTAGTGCAG”, the binding signal is 15600 fluorescence intensity (a.u.).

For “TCACTCATGCAGAGTCACAGCTTGTATAGTTGTAATGCATCGGAGTCACCTAGTGCAG”, the binding signal is 9000 fluorescence intensity (a.u.).

Take “TGCGTCCCTCTTCCTTCATTCTCCTGACGCCTAGGGCCCACGGAGTCACCTAGTGCAG”: the binding signal was 8280 fluorescence intensity (a.u.).

“ACTTTTTTAAACATGTTTGGCCGTTCGTCTTATTCAAAAACGGAGTCACCTAGTGCAG”: the binding signal is 9620 fluorescence intensity (a.u.).

“ACTGTCCACTCACTTTTTCTTCACCCAGGAGACGAAATTTCGGAGTCACCTAGTGCAG”: the binding signal was 11200 fluorescence intensity (a.u.).
